pPAFAH inh – pPAFAH (human) enzyme inhibition. recombinant pPAFAH, FP-rhodamine probe fluorescence polarization. inhibition, % at 3.39 µM. Q13093. 330,000 compounds, 1.5% hits;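 active means inhibition above the mean inhibition across the screen plus 3 SD, cut at about 25% in these data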;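 further: inhibitors block binding of the rhodamine activity-based probe so polarization drops; 0% = enzyme with DMSO and 100% = wells lacking pPAFAH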
PAFAH1B2 FP inh – blocks human PAF acetylhydrolase 1b catalytic subunit 2; P68402; recombinant PAFAH1B2, FP-rhodamine activity probe, fluorescence polarization; inhibition, % at 3.39 µM; 340,000 compounds, 1.2% hits; AID 492953;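 active means inhibition above the mean of all tested compounds plus 3 SD, cut at about 24% in these data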;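 further: 0% = enzyme with DMSO and 100% = wells lacking PAFAH1B2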
Target sequence (P68402 whole entry, looked up): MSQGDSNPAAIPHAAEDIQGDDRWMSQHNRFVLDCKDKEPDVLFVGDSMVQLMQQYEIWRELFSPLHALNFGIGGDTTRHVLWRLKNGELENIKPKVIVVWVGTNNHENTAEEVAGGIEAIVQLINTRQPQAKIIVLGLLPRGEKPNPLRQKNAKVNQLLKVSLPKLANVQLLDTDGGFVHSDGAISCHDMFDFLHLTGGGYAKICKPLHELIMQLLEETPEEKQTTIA
PP1 counter – blocks human PP1-alpha phosphatase, a PP5 counter-screen | P62136 | inhibition, % at 6.7 µM | 320,000 compounds, 0.9% hits | purified PP1alpha, OMFP fluorescence;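 active means inhibition above the mean inhibition of all tested compounds plus 3 SD, computed separately for each screening campaign, cut at about 15% in these data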
Target sequence (P62136 whole entry, looked up): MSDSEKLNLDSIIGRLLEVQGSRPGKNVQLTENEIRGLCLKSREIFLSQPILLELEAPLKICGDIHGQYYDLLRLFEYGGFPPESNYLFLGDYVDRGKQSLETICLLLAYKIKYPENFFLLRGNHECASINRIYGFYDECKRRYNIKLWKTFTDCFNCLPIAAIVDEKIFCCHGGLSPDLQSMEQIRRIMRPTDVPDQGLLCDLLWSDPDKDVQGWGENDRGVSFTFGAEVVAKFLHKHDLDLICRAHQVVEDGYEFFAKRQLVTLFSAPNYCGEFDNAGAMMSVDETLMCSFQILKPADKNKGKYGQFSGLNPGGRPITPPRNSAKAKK
PAFAH2 inh – inhibitors of human PAFAH2; inhibition, % at 3.39 µM; recombinant PAFAH2, FP-rhodamine activity probe, fluorescence polarization; 340,000 compounds, 0.99% hits; AID 492956;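 active means inhibition above the mean over all tested compounds plus 3 SD, cut at about 30% in these data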;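 further: inhibitors block probe labeling of enzyme so polarization drops; 0% = enzyme with DMSO and 100% = wells lacking PAFAH2 protein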
PP5 primary – PP5 (human) phosphatase inhibition | purified PP5c, OMFP substrate fluorescence | P53041 | 320,000 compounds, 0.18% hits | inhibition, % at 6.7 µM;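 active means inhibition above the campaign's mean inhibition across all tested compounds plus 3 SD, cut at about 9.5% in these data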;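 further: 0% = DMSO only and 100% = 100 µM cantharidin control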
PAFAH1B3 FP inh – PAFAH1B3 (human) inhibition | recombinant PAFAH1B3, FP-rhodamine probe, fluorescence polarization | inhibition, % at 3.39 µM | 340,000 compounds, 0.28% hits | AID 492972;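 active means inhibition above the screen-wide average of all tested compounds plus 3 SD, cut at about 25% in these data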;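 further: 0% = enzyme with DMSO only and 100% = wells lacking PAFAH1B3 protein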
PAFAH2 confirm – PAFAH2 (human) inhibition, confirmed; recombinant PAFAH2, FP-rhodamine activity probe, fluorescence polarization; inhibition, % at 3.39 µM; AID 493030; shares compounds with PAFAH2 inh; 2,300 compounds, 65% hits;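 active means mean inhibition over three repeats above a set limit taken from the earlier primary screen, cut at about 30% in these data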;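 further: inhibitor blocks binding of rhodamine activity probe so polarization falls; 0% = enzyme with DMSO and 100% = wells lacking PAFAH2 protein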
* hit, by the source's call; nt = not tested or not shown. Shown are actives, neighbours in structure and some others; about 3.4% of the full set was active somewhere.

SMILES	pPAFAH inh	PAFAH1B2 FP inh	PP1 counter	PAFAH2 inh	PP5 primary	PAFAH1B3 FP inh	PAFAH2 confirm
O=C(COC(=O)c1ccccc1)NCc1cccs1	9	0	-3	36*	0	13	20
C[C@@H]1CN([C@@H](C)CO)C(=O)c2cccc(NS(C)(=O)=O)c2O[C@H]1CN(C)Cc1ccc(Oc2ccccc2)cc1	5	9	nt	4	nt	-2	nt
O=C(OCC(=O)N1CCc2ccccc21)C1=COCCO1	8	4	0	30*	-2	7	19
NS(=O)(=O)c1ccc(NC(=O)CSc2nnc(Cc3cccs3)n2-c2ccccc2)cc1	6	0	0	-4	-1	3	nt
CC(=O)Nc1ccc(S(=O)(=O)N(C)Cc2ccccc2)cc1	5	0	6	-1	0	7	nt
O=C1OC2(CCCCC2)OC(=O)C1=CNc1nccs1	-1	2	-1	18	2	2	nt
Cc1cc(CSc2nc(C)cc(=O)[nH]2)c2ncccc2c1	5	8	-3	0	0	12	nt
O=C(COC(=O)c1cccs1)Nc1cccc(S(=O)(=O)N2CCOCC2)c1	3	-3	2	64*	0	4	63*
Cc1ccc(SCC(=O)N2CCN(S(=O)(=O)c3cccs3)CC2)cc1	0	4	nt	1	nt	3	nt
C=CCNC(=O)CSc1nnc(-c2cccs2)o1	3	-1	1	4	-1	-5	nt
COc1cccc(/C=N/NC(=O)c2ccoc2C)c1O	-2	2	-4	-1	-4	0	nt
COc1ccc(CN(CC2CCC(C(=O)O)CC2)C(=S)Nc2ccc(C)c(Cl)c2)cc1 (stereo not drawn)	3	-4	3	4	0	4	nt
CC(C)CCNC(=O)C(c1ccncc1)N(Cc1cccs1)C(=O)Cn1nnc(-c2ccc(F)cc2)n1 (stereo not drawn)	7	3	6	40*	4	1	13
COc1ccccc1-c1cc(C(=O)NCc2ccc(F)cc2)no1	4	4	-5	2	1	2	nt
Cc1c(Cl)cnc(NC(=O)COC(=O)c2cccs2)c1Cl	-1	-2	-1	58*	-2	6	41*
CNc1ccc(C(=O)OCC(=O)Nc2ccnn2C(C)C)cc1[N+](=O)[O-]	2	4	0	60*	1	3	46*
O=C(COC(=O)/C=C/c1ccccc1)NCc1ccc(Cl)cc1	9	1	0	34*	-1	8	34*
Cc1ccnc(N=Cc2nc(-c3ccccc3Br)oc2O)c1	0	2	2	63*	0	10	60*
O=C(OCCN=C1NS(=O)(=O)c2ccccc21)c1cccs1	4	5	-4	38*	-2	10	11
CC(C)CSC1=NSC2=NC(=O)/C(=C\c3coc4ccccc4c3=O)C(=N)N12	10	23	1	36*	-16	21	22
COc1ccc(CCNC(=O)COC(=O)/C=C/c2ccc(OC)cc2OC)cc1	20	5	nt	72*	nt	13	58*
Cc1ccc(-n2c(C3CC3c3ccc(Cl)cc3)n[nH]c2=S)cc1 (stereo not drawn)	0	12	2	-5	2	10	nt
NS(=O)(=O)c1ccc(NC(=O)COC(=O)/C=C/c2ccc([N+](=O)[O-])cc2)cc1	3	-1	1	2	0	6	nt
Cc1ccccc1-n1c(C)cc(/C=C2/C(=N)N3C(c4ccccc4)=CSC3=NC2=O)c1C	-1	-13	10	-8	0	-16	nt
CCCCN(CC)CCCNC(=O)c1ccc(CS(=O)(=O)c2ccccc2C)o1	-1	5	-1	-3	-1	6	nt
SMILES	pPAFAH inh	PAFAH1B2 FP inh	PP1 counter	PAFAH2 inh	PP5 primary	PAFAH1B3 FP inh	PAFAH2 confirm
COc1ccc(C(=O)OCC(=O)N2CCc3ccccc32)cc1S(=O)(=O)N1CCOCC1	-2	4	nt	68*	nt	3	69*
CCCCCN=C(N)N/N=C/c1c[nH]c2ccc(OC)cc12	-3	1	14	10	2	13	nt
COc1ccc(CNc2cc(C)ccn2)cc1	1	1	0	6	0	2	nt
COc1cc(/C=C/C(=O)OCC(=O)Nc2ccc3c(c2)OCCO3)ccc1OCC#N	-4	-2	0	42*	0	4	51*
O=C(COC(=O)/C=C/c1ccc(OC(F)F)cc1)Nc1cccc(S(=O)(=O)N2CCCC2)c1	3	-5	0	34*	2	-13	37*
COc1ccccc1NC(=O)c1ccccc1NS(=O)(=O)c1cccs1	8	3	-5	44*	0	7	40*
Cc1ccc(NS(=O)(=O)c2c(C)[nH]c(C)c2C(=O)N2CCCC2)cc1Cl	3	-5	-1	3	1	6	nt
O=C(COC(=O)C1C2CC3OC(=O)C1C3C2)Nc1cccc(Cl)c1 (stereo not drawn)	2	6	1	77*	0	7	84*
Nc1cc(Cl)nc(N/N=C/c2ccc([N+](=O)[O-])cc2)n1	2	-3	-1	8	-3	4	nt
CC1=CC(C)C2(COC(c3ccc[n+](C)c3)OC2)C(C)C1 (stereo not drawn)	nt	2	nt	4	nt	5	nt
O=C(COC(=O)C1CC1)Nc1ccc(N=Nc2ccccc2)cc1	10	3	0	85*	4	4	78*
CCC/C(O)=C1\C(=O)CCCC1=NCCCCCC(=O)O	5	0	-6	4	-1	0	nt
Cc1ccc(C(=O)Nc2ccccc2C(=O)N2CCCCCC2)cc1	0	4	-5	9	1	3	nt
Cc1ccn(C(=O)c2ccc(NC(=O)CC(C)C)cc2)n1	-1	-1	-16	62*	4	2	56*
C=CCN=C(NC#N)SCc1ccccc1	0	0	-4	11	-3	3	nt
CN(C)S(=O)(=O)c1cccc(COC(=O)c2ccc3c(c2)OCO3)c1	8	3	2	31*	2	3	25
C=CCNC(=O)c1ccc2c(c1)N(CC)C(=O)c1ccccc1S2	10	5	-3	5	2	-3	nt
CCC1(CC)C(=O)C2=C3C1[C@H](C(=O)OC)C=C(C(=O)OC)C[C@H]3[C@H]1C(=O)N(CC(=O)OC)C(=O)[C@H]1[C@H]2C (stereo partly drawn)	3	-2	-4	6	2	11	nt
CCCCn1c(N)c(N(CCOC)C(=O)c2ccc(-n3c(C)ccc3C)cc2)c(=O)[nH]c1=O	6	2	-1	-2	-1	1	nt
O=C(COC(=O)/C=C/c1ccco1)NCc1ccc(Cl)cc1	-3	4	0	43*	2	2	38*
Cc1ccc(NC(=O)COC(=O)c2ccccc2Cl)cc1S(=O)(=O)N(C)C	2	-1	-5	58*	1	1	39*
